{
  "source": "the supplement of paper PMC8728848",
  "binders": {"B1": {"name": "PX9937D-bvu-500-26-500 (Bacteroides vulgatus) (protein)", "chain": "DPVSDITDLNYWKTPEQFDSFVFGLHSRFRSHSWNMFLLGEARSDVFGGIPFGGEATQGMERFPYNTLNAENPGISGFGDLYQNINQMNLFISRTLHTDVLTESARNYYLGQVYGLRAYYMYQLYRSWGDVVFTEEPSLGFEVGKLAKAATPAAEIFEQVKKDIESSLSYFGSDYTIKEKKSLWSKAATLMLKADVYLWSAHRDGGEGDARTAKNALVDIQNNISRSNLDLMDTYQGVFAYDNKGNKEIIFTIHNELFEYNLWNGNNDLFPQADYLGKFYNADGTLINTSVENNFGIMRLMVKLENFKKFLPGDTRRDVTLKDVYNKVENGKLELVGVYPHKYWGVMNGSTRVRCDDYPIYRYSDLLLMLAEAKVLLGEDPATEINRVRRRAFGDAYDASTVGFPNQEVDKRPADAVLQERLFEFMLEGKRWYDLRRFGDSYVLDYTPAEPARLLWPINQGALTNNPLLKQTVGY"}},
  "experiment_in_all_cases": "glycan array binding signal (z-score within array); higher = stronger binding",
  "details_in_all_cases": "glycan notation: IUPAC condensed, linker removed",
  "key": {"Fuc(a1-2)Gal(b1-3)GlcNAc": {"target": "Fuc(a1-2)Gal(b1-3)GlcNAc", "in_short": "(§1)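 The binding signal is a Z-score computed within each array. Data were drawn from 3228 arrays in the Consortium for Functional Glycomics database, restricted to those with a known protein sequence. Scores were averaged over arrays of the same protein sequence at different concentrations or buffers, and over linkers, and negative values can be taken as non-binding.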"}, "[1]": {"target": "Fuc(a1-2)Gal(b1-3)GlcNAc(b1-3)Gal(b1-4)Glc", "in_short": "as §1"}, "Fuc(a1-2)Gal(b1-4)Glc": {"target": "Fuc(a1-2)Gal(b1-4)Glc", "in_short": "as §1"}, "[2]": {"target": "Fuc(a1-2)Gal(b1-4)GlcNAc(b1-2)Man(a1-3)[Fuc(a1-2)Gal(b1-4)GlcNAc(b1-2)Man(a1-6)]Man(b1-4)GlcNAc(b1-4)[Fuc(a1-6)]GlcNAc", "in_short": "as §1"}, "[3]": {"target": "Fuc(a1-2)Gal(b1-4)GlcNAc(b1-2)[Fuc(a1-2)Gal(b1-4)GlcNAc(b1-4)]Man(a1-3)[Fuc(a1-2)Gal(b1-4)GlcNAc(b1-2)Man(a1-6)]Man(b1-4)GlcNAc(b1-4)GlcNAc", "in_short": "as §1"}, "[4]": {"target": "Fuc(a1-2)Gal(b1-4)GlcNAc(b1-3)[Fuc(a1-3)[Gal(b1-4)]GlcNAc(b1-6)]Gal(b1-4)Glc", "in_short": "as §1"}, "[5]": {"target": "Fuc(a1-2)Gal(b1-4)[Fuc(a1-3)]GlcNAc(b1-2)Man(a1-3)[Fuc(a1-2)Gal(b1-4)[Fuc(a1-3)]GlcNAc(b1-2)Man(a1-6)]Man(b1-4)GlcNAc(b1-4)[Fuc(a1-6)]GlcNAc", "in_short": "as §1"}, "[6]": {"target": "Fuc(a1-2)[Gal(a1-3)]Gal(b1-3)GlcNAc(b1-3)GalNAc", "in_short": "as §1"}, "[7]": {"target": "Fuc(a1-2)[Gal(a1-3)]Gal(b1-4)[Fuc(a1-3)]GlcNAc", "in_short": "as §1"}, "[8]": {"target": "Fuc(a1-2)[GalNAc(a1-4)]Gal(b1-4)GlcNAc", "in_short": "as §1"}, "[9]": {"target": "Fuc(a1-3)[Gal(b1-4)]GlcNAc(b1-2)Man(a1-3)[Fuc(a1-3)[Gal(b1-4)]GlcNAc(b1-2)Man(a1-6)]Man(b1-4)GlcNAc(b1-4)GlcNAc", "in_short": "as §1"}, "[10]": {"target": "Fuc(a1-3)[Gal(b1-4)]GlcNAc(b1-3)GalNAc", "in_short": "as §1"}, "[11]": {"target": "Fuc(a1-3)[Gal3S(b1-4)]GlcNAc6S", "in_short": "as §1"}, "[12]": {"target": "Gal(a1-3)Gal(b1-3)GlcNAc(b1-2)Man", "in_short": "as §1"}, "[13]": {"target": "Gal(a1-3)Gal(b1-4)GlcNAc(b1-3)GalNAc", "in_short": "as §1"}, "[14]": {"target": "Gal(a1-3)[Gal(a1-4)]Gal(b1-4)GlcNAc", "in_short": "as §1"}, "[15]": {"target": "Gal(a1-4)Gal(b1-4)GlcNAc(b1-2)Man(a1-3)[Gal(a1-4)Gal(b1-4)GlcNAc(b1-2)Man(a1-6)]Man(b1-4)GlcNAc(b1-4)GlcNAc", "in_short": "as §1"}, "Gal(b1-3)Gal(b1-4)GlcNAc": {"target": "Gal(b1-3)Gal(b1-4)GlcNAc", "in_short": "as §1"}, "[16]": {"target": "Gal(b1-3)GlcNAc(b1-2)Man(a1-3)[Gal(b1-3)GlcNAc(b1-2)Man(a1-6)]Man(b1-4)GlcNAc(b1-4)GlcNAc", "in_short": "as §1"}, "[17]": {"target": "Gal(b1-3)[Fuc(a1-4)]GlcNAc(b1-3)Gal(b1-4)[Fuc(a1-3)]GlcNAc", "in_short": "as §1"}, "[18]": {"target": "Gal(b1-4)GalNAc(b1-3)[Fuc(a1-2)]Gal(b1-4)GlcNAc", "in_short": "as §1"}, "[19]": {"target": "Gal(b1-4)GlcNAc(b1-2)[Gal(b1-4)GlcNAc(b1-6)]Man(a1-6)[GlcNAc(b1-4)][Gal(b1-4)GlcNAc(b1-2)[Gal(b1-4)GlcNAc(b1-4)]Man(a1-3)]Man(b1-4)GlcNAc(b1-4)[Fuc(a1-6)]GlcNAc", "in_short": "as §1"}, "[20]": {"target": "Gal(b1-4)GlcNAc(b1-3)Gal(b1-4)GlcNAc(b1-3)Gal(b1-4)GlcNAc(b1-3)Gal(b1-4)GlcNAc(b1-3)Gal(b1-4)GlcNAc(b1-3)Gal(b1-4)GlcNAc(b1-2)Man(a1-3)[Gal(b1-4)GlcNAc(b1-3)Gal(b1-4)GlcNAc(b1-3)Gal(b1-4)GlcNAc(b1-3)Gal(b1-4)GlcNAc(b1-3)Gal(b1-4)GlcNAc(b1-3)Gal(b1-4)GlcNAc(b1-2)Man(a1-6)]Man(b1-4)GlcNAc(b1-4)GlcNAc", "in_short": "as §1"}, "[21]": {"target": "Gal3S(b1-4)[Fuc(a1-3)]Glc6S", "in_short": "as §1"}, "Gal3S6S(b1-4)GlcNAc6S": {"target": "Gal3S6S(b1-4)GlcNAc6S", "in_short": "as §1"}, "Gal6S(b1-3)GlcNAc": {"target": "Gal6S(b1-3)GlcNAc", "in_short": "as §1"}, "GalNAc(b1-3)GalNAc": {"target": "GalNAc(b1-3)GalNAc", "in_short": "as §1"}},
  "note": "The entries come from a sample that favours the strongest signals as a whole.",
  "data": [
    {"binder": "B1", "values": [
      {"measurement": "glycan array binding signal (z-score)", "setting": "Fuc(a1-2)Gal(b1-3)GlcNAc", "result": -0.32},
      {"measurement": "glycan array binding signal (z-score)", "setting": "[1]", "result": -0.541},
      {"measurement": "glycan array binding signal (z-score)", "setting": "Fuc(a1-2)Gal(b1-4)Glc", "result": -0.401},
      {"measurement": "glycan array binding signal (z-score)", "setting": "[2]", "result": 2.63},
      {"measurement": "glycan array binding signal (z-score)", "setting": "[3]", "result": 0.277},
      {"measurement": "glycan array binding signal (z-score)", "setting": "[4]", "result": -0.243},
      {"measurement": "glycan array binding signal (z-score)", "setting": "[5]", "result": 5.16},
      {"measurement": "glycan array binding signal (z-score)", "setting": "[6]", "result": -0.226},
      {"measurement": "glycan array binding signal (z-score)", "setting": "[7]", "result": -0.096},
      {"measurement": "glycan array binding signal (z-score)", "setting": "[8]", "result": 1.69},
      {"measurement": "glycan array binding signal (z-score)", "setting": "[9]", "result": 6.27},
      {"measurement": "glycan array binding signal (z-score)", "setting": "[10]", "result": -0.063},
      {"measurement": "glycan array binding signal (z-score)", "setting": "[11]", "result": 0.002},
      {"measurement": "glycan array binding signal (z-score)", "setting": "[12]", "result": 4.49},
      {"measurement": "glycan array binding signal (z-score)", "setting": "[13]", "result": -0.404},
      {"measurement": "glycan array binding signal (z-score)", "setting": "[14]", "result": 2.38},
      {"measurement": "glycan array binding signal (z-score)", "setting": "[15]", "result": 9.96},
      {"measurement": "glycan array binding signal (z-score)", "setting": "Gal(b1-3)Gal(b1-4)GlcNAc", "result": -0.412},
      {"measurement": "glycan array binding signal (z-score)", "setting": "[16]", "result": 4.38},
      {"measurement": "glycan array binding signal (z-score)", "setting": "[17]", "result": -0.383},
      {"measurement": "glycan array binding signal (z-score)", "setting": "[18]", "result": -0.3},
      {"measurement": "glycan array binding signal (z-score)", "setting": "[19]", "result": 5.5},
      {"measurement": "glycan array binding signal (z-score)", "setting": "[20]", "result": 2.58},
      {"measurement": "glycan array binding signal (z-score)", "setting": "[21]", "result": 0.78},
      {"measurement": "glycan array binding signal (z-score)", "setting": "Gal3S6S(b1-4)GlcNAc6S", "result": 0.182},
      {"measurement": "glycan array binding signal (z-score)", "setting": "Gal6S(b1-3)GlcNAc", "result": 1.2},
      {"measurement": "glycan array binding signal (z-score)", "setting": "GalNAc(b1-3)GalNAc", "result": -0.663}
    ]}
  ]
}
